The values that follow come from PubChem BioAssay (NCI).

Each structure is given as a SMILES string. About 83,000 compounds went through this panel and 20% of them were active in at least one assay; those are over-represented in the sample as a whole.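 Treatment: one concentration, 48 hours, 96-well format. Scoring: percent growth, with anything below 10 considered active.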 Values without a mark were called inactive. The source made the active and inactive calls.

The experiment has as its system MDA-MB-468 breast. Briefly: NCI-60 one-dose screen, 48 h (100 = growth as untreated, 0 = no growth, -100 = all killed). The conditions noted are these: 10 µM unless noted.
As to `C/C=C/C1=CN2C(=O)c3cc(OC4OC(C)C(NC)C(C)(O)C4O)c(C)c(O)c3N=C[C@@H]2C1` (some centres not stated), the growth was -57.5% (active). As for `O=C1OC(/C=C/c2ccccc2)=NC/1=C/c1ccccc1[N+](=O)[O-]`, the growth was 101%. As for `Cc1nc(Sc2nc3ccc([N+](=O)[O-])cc3s2)sc1C`, the growth was 6.67% (active).

As to `CCOCCNc1ccc(S(=O)(=O)c2ccc(N)cc2)cc1N`, the growth is 95.9%. On to `COc1ccc(C2C=C(c3ccc(Cl)cc3)N=C3SC=CN32)c(Br)c1` (configuration not stated), for which the growth was 61%. As to `C=CC(=O)NCCOc1cccc(Nc2cc(NCCCNC(=O)C3CCC3)c(Br)cn2)c1`, the growth is -59.5% (active). `NS(=O)(=O)Oc1ccc(-c2sc3cc(O)ccc3c2C(=O)c2ccc(OCCN3CCCCC3)cc2)cc1`: the growth was 95.1%. `CC1OC(O[C@@H]2[C@H](O)C(CO)OC(O[C@H]3COC(O[C@H]4CC[C@]5(C)[C@H]6CC[C@]78OC[C@@]9(CC[C@](C)(C=O)C[C@H]97)C(=O)C[C@@]8(C)[C@]6(C)CC[C@H]5C4(C)C)[C@@H](O)[C@@H]3O)[C@H]2OC2OC[C@@H](O)[C@@H](O)[C@@H]2O)[C@@H](O)[C@@H](O)[C@H]1O` (some centres not stated): the growth is 104%. The value for `CCN(CCN(C)C)C(=O)CNCc1cc(C(N)=O)ccn1` was 101%.

For the compound `CC(=O)c1nc2ccccc2n1CCNC(N)=O`, the growth was 60.8%.

`COc1ccc(N2CCN(Cc3cc(C(=O)/C=C/c4c[nH]c5ccccc45)ccc3O)CC2)cc1`: the growth is 99.5%. Consider `O=S(=O)(NCCCNc1nccc(-n2cnc3ccccc32)n1)c1ccc(C(F)(F)F)cc1`, for which the growth is 76.2%.
